In PubChem BioAssay AID720514 (Broad Institute, 2013):
About 300 (14%) of roughly 2,100 compounds were called active. Not shown: some 2% with an inconclusive outcome.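 Rule for the calls: active = every replicate test run called active, with the signal falling and half-maximal concentration within twice the top valid dose; inconclusive = the replicate test runs disagree in their calls; inactive = every test run inactive, including effects in the opposite direction.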 These entries were drawn from the full list. Potency and affinity values are given separately.

Experiment: reduced cellular PGC1a acetyl-lysine signal – cell-based, cherry-picked samples, dose response (AID 720514);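 note: actives lower the acetylation signal so they count as inhibitors of PGC1a acetylation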
Settings: U2OS PGC1a acetylation, AlphaLISA, overnight; series mostly up to 19.5 µM

outcome, inactive:
C[C@H]1CN([C@@H](C)CO)C(=O)c2cccc(NS(=O)(=O)c3ccc(F)cc3)c2O[C@H]1CN(C)Cc1ccc(C(F)(F)F)cc1
COc1ccc(S(=O)(=O)N(C)C[C@@H]2Oc3cc(C#CC4CC4)ccc3S(=O)(=O)N([C@@H](C)CO)C[C@@H]2C)cc1
COc1ccc(S(=O)(=O)N(C)C[C@@H]2Oc3cc(C#CC4CC4)ccc3S(=O)(=O)N([C@H](C)CO)C[C@@H]2C)cc1
CCCCC(=O)Nc1ccc(NC(=O)c2cccs2)cn1
OCCNc1nc(N2CCCCC2)nc2ccccc12
O=[N+]([O-])c1cc(-c2nnc(Nc3ccc(O)cc3)c3ccccc23)ccc1N1CCOCC1
Cc1ccc(-c2nnc(Nc3ccc4c(c3)OCO4)c3ccccc23)cc1S(=O)(=O)NCCO
Cc1ccc2c(CN(Cc3ccccc3)Cc3ccccc3)cc(=O)oc2c1
COCCNC(=O)c1ccc(C)cc1C
COc1ccc(S(=O)(=O)N2CC[C@@H]3[C@H](CO)Nc4ccc(-c5ccccc5F)cc4[C@@H]32)cc1
Cc1ccc(S(=O)(=O)N(Cc2ccc(F)cc2)Cc2ccco2)cc1
CCOc1ccc(Nc2oc(-c3ccc(Cl)cc3)nc2C#N)cc1
COc1ccc(S(=O)(=O)N(C)C[C@@H]2Oc3ccc(NC(=O)CCN4CCOCC4)cc3C(=O)N([C@H](C)CO)C[C@H]2C)cc1
COCC(=O)Nc1ccc2c(c1)OC[C@@H](C)N(CCc1ccccc1)C[C@H](C)[C@H](OC)CN(C)C2=O
CO[C@@H]1CN(C)C(=O)c2cc(NC(=O)c3ccc4c(c3)OCO4)ccc2OC[C@@H](C)N(CC2CC2)C[C@H]1C
COC(=O)c1c(NC(=O)COC(=O)[C@@H](NS(=O)(=O)c2ccccc2)C(C)C)sc2c1CCC2
Cc1cc(Nc2ccccc2)cc(=O)n1C
CCN(CC)CCOc1ccc(/C(=C(\Cl)c2ccccc2)c2ccccc2)cc1
COc1ccc(CN(CCC(C)C)S(=O)(=O)c2ccccc2Br)cc1
O=C(NC1CCCCC1)c1cccnc1C(=O)O
Nc1nnc(SCC(=O)NC2CCCCC2)n1-c1ccccc1
Cc1ccccc1Cn1cc(NC(=O)c2cc(-c3cccs3)on2)cn1
Cc1cc2cc3c(cc2nc1SCC(=O)OC(C)C)OCCO3
Cc1cccc(-c2ccc3[nH]c4c(c3c2)CCN2C[C@@H]([C@H](C)O)[C@@H](N(C)C(=O)NC3CCCCC3)C[C@@H]42)c1
O=C(Nc1ccc(-c2noc(CCc3ccccc3)n2)cc1)c1cccnc1
COC(=O)c1ccc2[nH]c3cccc(/C(=C/c4ccccc4)c4ccccc4)c3c2c1
O=C(Nc1cnc2ccccc2c1)c1cccnc1
COc1ccc(Br)cc1CNc1ccccc1
CCn1c(SCC(=O)Nc2ccc(NC(=O)c3ccco3)cc2)nnc1-c1cccs1
Cc1cc(C)n2c(SCC(=O)NCc3ccco3)nnc2n1
NC(=O)Cc1ccc2c(c1)[nH]c1ccccc12
COc1ccccc1-c1ccc(C2[C@@H]3CN(S(=O)(=O)c4ccc(C)cc4)C[C@H]2N3)cc1 (stereo not given in full)
Cc1ccccc1-c1ccc(C2[C@@H]3CN(S(=O)(=O)c4ccccc4C)C[C@H]2N3)cc1 (stereo not given in full)
O=S(=O)(c1ccc(Cl)cc1)N1[C@@H]2CNC[C@H]1C2c1ccc(-c2cccc(F)c2)cc1 (stereo not given in full)
Cc1ccc(S(=O)(=O)N2C[C@@H]3N[C@H](C2)[C@@H]3c2ccc(-c3cccc(C)c3)cc2)cc1
Fc1ccc(CN(Cc2ccccc2)C(c2cccs2)c2nnnn2C2CCCCC2)cc1 (stereo not given)
O=C(NCc1ccc(Cl)cc1)C1CCC(CNc2c(N3CCCC3)c(=O)c2=O)CC1 (stereo not given)
Cc1cccc(Oc2nccc(C(F)(F)F)c2C(=O)Nc2ccc(F)cc2F)c1
c1coc(CN(Cc2cccs2)Cc2nnnn2C2CCCCC2)c1
C[C@@H](c1ccccc1)N1Cc2ccccc2Oc2cc(Br)ccc2S1(=O)=O
C=C[C@H]1C(C(=O)OCC)=CC[C@@H](c2ccccc2)N1S(=O)(=O)c1ccc(C)cc1
CCOC(=O)C1=CC[C@@H](c2ccc(F)cc2)N(S(=O)(=O)c2ccc(C)cc2)[C@H]1c1ccccc1
O=C(Nc1cccnc1)c1ccc(Oc2ccccc2)cc1
Nc1ccc(N2CCCCC2)cc1N1CCCCC1
O=C(Nc1cccnc1)c1ccc(Br)s1
Cc1ccc2[nH]c(=O)c(CN(Cc3ccc4c(c3)OCO4)Cc3nnnn3C3CCCC3)cc2c1
CC(C)CC#Cc1ccc([C@@H]2[C@H](CO)N3CCCCN(S(=O)(=O)Cc4ccccc4)C[C@@H]23)cc1
O=C(c1ccc(F)cc1)N1CC(=O)N2[C@H](CO)[C@@H](c3ccc(C#CCC4CCCC4)cc3)[C@@H]2C1
O=C(Nc1ccc(F)cc1)N1CC(=O)N2[C@@H](CO)[C@H](c3ccc(Br)cc3)[C@@H]2C1
Cc1cccc(OC2(c3ccccc3)OC(=O)c3ccccc32)c1C (stereo not given)
O=C(COc1cccnc1[N+](=O)[O-])NCCc1ccc(Cl)cc1
COc1cccc(-c2ccc(C3[C@@H]4CN(S(=O)(=O)c5cccc(OC)c5)C[C@H]3N4)cc2)c1 (stereo not given in full)
COc1ccccc1-c1ccc(C2[C@@H]3CN(Cc4cccc(F)c4)C[C@H]2N3)cc1 (stereo not given in full)
N#Cc1ccccc1S(=O)(=O)N1CCN(Cc2cc3c(cc2Br)OCCO3)CC1
CC(C)(C)c1ccc(NC(=O)N2CCCN(c3ccc([N+](=O)[O-])cn3)CC2)cc1
Cc1ccc(O)c(C(=O)c2cnc3c(c2)CN(CCC(C)C)C(=O)N3)c1
COc1ccc(Cc2nc(-c3ccc(NC(=O)c4cccnc4)cc3)no2)cc1
C=CCn1c(=NC(=O)c2ccc(S(=O)(=O)N3CCCC3)cc2)sc2cc(NC(C)=O)ccc21
CCOCCn1c(CN(Cc2ccccc2)Cc2ccccc2)nc2c1c(=O)[nH]c(=O)n2C
N#Cc1ccc(Oc2cccnc2)cc1C#N
COc1ccc(NC(=O)C(=O)NCCC2CCCCN2S(=O)(=O)c2cccs2)cc1 (stereo not given)
COc1ccccc1-c1ccc2c(c1)C(C)(Cc1ccc(OC(F)(F)F)cc1)C(=O)N2 (stereo not given)
O=C1Nc2cc(S(=O)(=O)N3CCCC3)ccc2N2CCCC12 (stereo not given)
Cc1cc(N2CCC(C(N)=O)CC2)nc(-c2ccccc2)n1
CCOC(=O)C1=C[C@@H](C(C)C)N(S(=O)(=O)c2ccc(C)cc2)[C@H]1c1ccc(C(F)(F)F)cc1
COc1ccc(C(C)(O)c2nc(-c3ccc(S(C)(=O)=O)cc3)cs2)cc1 (stereo not given)
CCOC(=O)CC(S(=O)(=O)c1ccccc1)S(=O)(=O)c1ccccc1
COc1ccc(CNc2ccc(-c3ccc(OC)cc3)nn2)cc1
COc1ccc(CCNCc2ccc(-c3ccccc3)cc2)cc1OC
O=C1C=C(c2cc3ccccc3s2)CCC1
O=C(c1cccs1)N1CCN(c2nnc(-c3ccccc3)c3ccccc23)CC1
N=c1n(CCN2CCCC2)c2ccccc2n1CC(O)c1ccc(Cl)c(Cl)c1 (stereo not given)
O=C(c1ccco1)N1CCN(c2nnc(-c3ccccc3)c3ccccc23)CC1
Cc1cccc2cc(CN(Cc3ccc(F)cc3)Cc3nnnn3C3CCCC3)c(=O)[nH]c12
Oc1ccc(C[C@@H]2CNCCN2CCC23CC4CC(CC(C4)C2)C3)cc1
CCn1nc(C)c(CN2CCc3c([nH]c4ccccc34)C2C(C)(C)C)c1C (stereo not given)
CCOC(=O)C1(Cc2ccccc2)CCN(Cc2cccc(OC)c2O)CC1
Cc1cc(C)c2c(-n3cccc3)c(C(=O)NNS(=O)(=O)c3ccccc3)sc2n1
Cc1cccc(S(=O)(=O)N(C)C[C@@H]2OCc3cn(nn3)CCCC(=O)N([C@H](C)CO)C[C@H]2C)c1
C[C@H]1CN([C@@H](C)CO)C(=O)CCCn2cc(nn2)CO[C@H]1CN(C)S(=O)(=O)c1ccc(Cl)cc1
CC(=O)CCS(=O)(=O)c1ccc(C)c(C)c1
O=C(C[C@@H]1C[C@@H]2c3cc(NC(=O)Nc4ccccc4F)ccc3O[C@@H]2[C@@H](CO)O1)NCc1ccc(Oc2ccccc2)cc1
COC(=O)C[C@@H]1C[C@H]2c3cc(NC(=O)Nc4ccc(C(F)(F)F)cc4)ccc3O[C@H]2[C@H](CO)O1
COc1ccc(CC(CC(=O)O)C(=O)Nc2ccc(OC)cc2)cc1 (stereo not given)
COc1ccc(CCNC(=O)COc2ccc(S(=O)(=O)N3CCCC3)cc2)cc1
CCn1c(SC/C=C/c2ccccc2)nnc1-c1cccs1
CC(=O)c1c(-c2ccccc2)[nH]c2ccccc12
CC(=O)c1ccc(N2CCN(C(=O)C(=O)c3c(C)[nH]c4ccccc34)CC2)cc1
O=C(Nc1ccc2c(c1)OCO2)C1CCN(c2ccc(S(=O)(=O)N3CCOCC3)cc2)CC1
O=C(Nc1cccc(S(=O)(=O)N2CCOCC2)c1)c1ccco1
O=C(CC1SC(=NCc2ccccc2)NC1=O)Nc1ccccc1 (stereo not given)
O=C(CC1CC1)N[C@@H]1CC[C@H](CCNS(=O)(=O)c2ccc(Cl)cc2)O[C@H]1CO
COC(=O)CSc1nc(-c2ccccc2)cc(-c2ccco2)c1C#N
COc1cc(Cn2c(N)c(C#N)c3nc4ccccc4nc32)cc(OC)c1
CCC(C)(C)n1nnnc1CN(Cc1ccc(Cl)cc1)Cc1ccco1
